Source: the supplement of paper PMC6555819

Columns and labels:
Assay in all cases: PBM binding z-score (relative to random genomic background probes); higher = stronger binding; sequences stand for … in GC…GCGATTGACAGCGTAGAATGAAGG
[1] = test system: PPARg:RXRa DBDmut IVT, anti-RXR (DBD mutation: RXRa K156A/R161A, NR concentration 270 nM, RXRa partner concentration 90 nM)
Procedure, shortened: (§1)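 Binding buffer was PBS pH 7.4 with 2% milk, 0.02% Triton X-100, 1 mM DTT, 0.2 mg/mL BSA and 0.4 mg/ml salmon testes DNA. In it, ligand-free nuclear receptor dimers were incubated 1 h on custom Agilent 4×180K protein-binding microarrays carrying double-stranded probes. Antibodies against each partner (one per run) detected binding, and z-scores were calculated against random background probes after regression normalization of scanned fluorescence.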

[2] = test system: PPARg:RXRa IVT, anti-PPARg (NR concentration 270 nM, RXRa partner concentration 90 nM)
Procedure, shortened: as §1

[3] = test system: PPARg homodimer (NR concentration 180 nM)
Procedure, shortened: as §1

[4] = test system: PXR:RXRa (NR concentration 270 nM, RXRa partner concentration 90 nM)
Procedure, shortened: as §1

[5] = test system: PXR homodimer (NR concentration 270 nM)
Procedure, shortened: as §1

[6] = test system: RARa:RXR (NR concentration 270 nM, RXRa partner concentration 90 nM)
Procedure, shortened: as §1

[7] = test system: RARa homodimer (NR concentration 270 nM)
Procedure, shortened: as §1

[8] = test system: RARb:RXRa (NR concentration 270 nM, RXRa partner concentration 90 nM)
Procedure, shortened: as §1

[9] = test system: RARb homodimer (NR concentration 270 nM)
Procedure, shortened: as §1

[10] = test system: RARg:RXRa (NR concentration 270 nM, RXRa partner concentration 90 nM)
Procedure, shortened: as §1

[11] = test system: RARg homodimer (NR concentration 270 nM)
Procedure, shortened: as §1

[12] = test system: RXRa DBDmut IVT, anti-RXR (DBD mutation: RXRa K156A/R161A, NR concentration 90 nM)
Procedure, shortened: as §1

[13] = test system: RXRa homodimer (NR concentration 180 nM)
Procedure, shortened: as §1

[14] = test system: THRa:RXRa (NR concentration 90 nM, RXRa partner concentration 90 nM)
Procedure, shortened: as §1

[15] = test system: THRa homodimer (NR concentration 90 nM)
Procedure, shortened: as §1

[16] = test system: VDR:RXRa (NR concentration 270 nM, RXRa partner concentration 90 nM)
Procedure, shortened: as §1

[17] = test system: VDR homodimer (NR concentration 270 nM)
Procedure, shortened: as §1

[18] = test system: PPARg DBDmut IVT, anti-PPARg (DBD mutation: PPARg1 K132A/R137A, NR concentration 270 nM)
Procedure, shortened: as §1

| Sequence | PBM binding z-score [1] | PBM binding z-score [2] | PBM binding z-score [3] | PBM binding z-score [4] | PBM binding z-score [5] | PBM binding z-score [6] | PBM binding z-score [7] | PBM binding z-score [8] | PBM binding z-score [9] | PBM binding z-score [10] | PBM binding z-score [11] | PBM binding z-score [12] | PBM binding z-score [13] | PBM binding z-score [14] | PBM binding z-score [15] | PBM binding z-score [16] | PBM binding z-score [17] | PBM binding z-score [18] |
| --- | --- | --- | --- | --- | --- | --- | --- | --- | --- | --- | --- | --- | --- | --- | --- | --- | --- | --- |
| TGGAGTAGGTTACGGGGGCATTCAGGGATGAAGA | 6.12 | 7.33 | 3.02 | 3.97 | 3.87 | 3.46 | 1.99 | 3.1 | 2.94 | 3.75 | 3.39 | 2.16 | 2.83 | 4.11 | 2.48 | 4.24 | 3.94 |  |
| CGAACTAAGTCAAAGGACAGTGAAAGGCGACGTA | 0.998 | 1.31 | 0.434 | -0.186 | -0.123 | 0.156 | 0.0596 | 1.29 | 1.11 | 0.597 | 1.1 | 0.0633 |  | 0.219 | -0.0369 |  | -0.13 | 0.266 |
| CGAACTAGGTCACCAGGACAGTTAAGAGGTTGGA | 8.1 | 8.64 | 2.14 | 1.49 | 0.424 | 2.73 | 0.481 | 4.2 | 3.53 |  | 5.1 | 1.21 | 3.22 | 3.41 | 1.68 |  | 0.347 | 5.1 |
| CGAACTAGGTCACCAGGACAGTGAAGAGGTTGGA | 8.47 | 8.79 | 2.24 | 1.37 | 0.0754 | 2.76 | 0.232 | 4.14 | 3.32 | 4.52 | 5.42 | 1.45 | 3.39 | 3.28 | 1.95 |  | 0.49 | 4.55 |
| CTATGTAGGTTAAGGGGGTCATTCCGTTTGAAAG | 7.72 | 7.69 | 3.57 | 5.52 | 4.83 | 5.89 | 1.49 | 3.33 | 3.76 | 5.11 | 4.02 | 2.32 | 5.96 | 3.58 | 1.83 | 7.25 | 5.23 |  |
| CCGAGTAGGTTACGAGGGGGCATTCAGTGCGAAT | 4.8 | 4.49 | 2.04 | 5.02 | 6.02 | 3.43 | 0.391 | 2.2 | 2.12 | 3.18 | 2.54 | 1.15 | 2.18 | 3.83 | 0.272 | 5.35 | 3.79 |  |
| CTATGTAGGTTAAGGCGGTCATTCAGTTTGAAAG | 6.74 | 6.69 | 0.855 | 1.37 | 2.41 | 0.782 | -0.289 | 1.62 | 1.65 | 1.31 | 1.44 | 0.518 | 0.704 | 0.878 | -0.0284 | 3.84 | 0.465 |  |
| CTATGTAGGTTAAGGGGGTCATACAGTTTGAAAG | 7.64 | 7.1 | 3.8 | 5.63 | 8.43 | 5.95 | 2.55 | 3.77 | 3.95 | 5.39 | 4.06 | 2.32 | 6.26 | 4 | 2 | 7.05 | 5.41 |  |
| CCGAGTAGGTTAAGAGGGGGCATTCAGTGCGAAT | 4.47 | 4.75 | 2.41 | 4.95 | 6.8 | 2.7 | 1.37 | 2.28 | 2.25 | 2.76 | 2.49 | 2.04 | 1.76 | 3.73 | 0.843 |  | 4.02 |  |
| CCGAGTAGGTTACGAGGGGGTATTCAGTGCGAAT | 4.05 | 4.17 | 1.24 | 2.91 | 0.693 | 1.99 | 0.377 | 1.51 | 1.15 | 1.98 | 1.63 | 0.847 | 1.17 | 2.6 | 0.46 |  | 1.11 |  |
| CTATGTAGGTTAAGGGGGTGATTCAGTTTGAAAG | 7.48 | 7.27 | 2.45 | 2.49 | 2.65 | 2.41 | 1.25 | 2.34 | 1.97 | 2.23 | 1.77 | 1.42 | 2 | 2.21 | 1.73 | 3.99 | 2.22 |  |
| TCGAGTAGGTTACGGGGGCATGCAGGGATGAAGA | 5.07 | 5.87 | 1.59 | 2.75 | 0.876 | 2.91 | 0.522 | 2.5 | 2.19 | 3.5 | 2.31 | 1.35 | 2.78 | 3.28 | 0.997 | 3.43 | 1.92 |  |
| CTATGTAGGTTAAGGGGGTCATTCTGTTTGAAAG | 6.99 | 7.55 | 3.03 | 5.44 | 3.94 | 5.46 | 1.35 | 3.47 | 3.79 | 4.83 | 3.82 | 2.56 | 5.51 | 3.69 | 2.09 |  | 4.58 |  |
| TCGAGTAGGTTACGGGCGCATTCAGGGATGAAGA | 2.38 | 2.9 | 0.541 | -0.126 | -0.432 | 0.353 | -0.39 | 0.68 | 0.216 | 0.276 | 0.202 | -0.064 | 0.599 | 0.304 | -0.327 |  | -0.375 |  |
| CCGAGTAGGTTACGAGGGGGAATTCAGTGCGAAT | 4.48 | 4.06 | 0.811 | 1.55 | 0.309 | 1.23 | 0.123 | 1.26 | 0.662 | 1.53 | 1.1 | 0.572 | 1.09 | 1.79 | 0.0868 |  | 0.419 |  |
| CCGAGTAGGTTACGAGGGGGCATTCTGTGCGAAT | 4.91 | 4.3 | 2.19 | 4.42 | 1.05 | 3.12 | 0.262 | 2.01 | 2.05 | 3.13 | 2.43 | 1.11 | 1.68 | 3.55 | 0.547 | 4.89 | 2.56 |  |
| CTATGTAGGTTAAGGGCGTCATTCAGTTTGAAAG | 7.33 | 6.94 | 1.62 | 0.377 | 0.443 | 0.584 | -0.284 | 1.27 | 0.798 | 0.63 | 0.752 | 0.53 | 0.739 | 1.42 | 0.232 |  | 0.4 |  |
